Assay outcomes as filed in PubChem BioAssay.
In the library only some 3.1% were active in any assay of this set; here they are far more common.
HSF1 inhib = HSF1 inhibition; NIH3T3-HGL HSE-luciferase, MG132-induced, luminescence 8 h; active compounds read low; activity change, negative = inhibition, % at 7.5 µM (by protocol); 300,000 tested, 0.77% active; AID 2098;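 active = more than half of replicate wells show activity change below -50%, luminescence cut by over half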;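 also: luciferase reports HSF-1 transcriptional activity via heat shock element; 0% = median of DMSO wells and -100% = zero luminescence signal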
HSF1 activator = increases HSF-1 driven luciferase reporter signal. NIH3T3-HGL HSF-1 luciferase reporter, MG132, 8 h; 100% = twice DMSO control signal. activation, % at 9 µM. 300,000 tested, 1.7% active;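 active = mean replicate activation of at least 50% with a set share of replicates each reaching 50%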;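 also: 0% = median of the neutral control wells and 100% = twice that signal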
HSP90 refold inh = HSP90 refolding inhibition in rabbit reticulocyte lysate | luciferase refolding luminescence, 3 h | inhibition, % at 5.6 µM | 290,000 tested, 0.91% active | AID 1789;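 active = inhibition above the screen-wide mean plus 3 SD, computed separately per campaign, cut at about 16% in these data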;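 also: 0% = DMSO wells and 100% = 60 µM geldanamycin wells; inhibitors lower the luminescence because luciferase stays unfolded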
HIF activator = HIF pathway transcriptional activation; U2OS HRE-luciferase reporter, luminescence; normalized: DMSO 0%, desferrioxamine 100%; activation, % at 7.5 µM (by protocol); 300,000 tested, 0.32% active; AID 1910;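 active = mean activation of at least 10% of the iron chelator positive control signal, with at least half of replicates also reaching 10%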
ARNT TACC3 PPI = ARNT/TACC3 interaction disruption | AlphaScreen His-ARNT PAS-B/GST-TACC3 binding, luminescence; TACC3 fragment carries E629A point mutation | AID 623870 | Q9Y6A5 | 390,000 tested, 0.66% active | inhibition, % at 9.99 µM;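 active = mean inhibition of replicates at least 50% and at least half of replicates each reaching 50%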;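 also: 0% = complete ARNT plus TACC3 wells and 100% = ARNT alone without TACC3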
An asterisk follows results filed as active.

What do the screens show for `CNC(=O)C[C@@H]1CC[C@H]2[C@@H](COc3ccc(NC(=O)NC(C)C)cc3C(=O)N2C)O1`?
ARNT TACC3 PPI: -10

Results for CCc1ccc(CN(C)C(=O)c2cc(COc3ccc(OC)cc3Cl)on2)nc1 ?
HSF1 inhib: 22; HSF1 activator: 56*; HSP90 refold inh: 1; HIF activator: 2

How did Cc1cc(C(=O)CSc2nncs2)c(C)n1-c1c(C)n(C)n(-c2ccccc2)c1=O do in these assays?
HSF1 inhib: -3; HSF1 activator: -9; HSP90 refold inh: -1; HIF activator: 1; ARNT TACC3 PPI: 3

How did CC(C)C#Cc1cnc2c(c1)C(=O)N([C@@H](C)CO)C[C@@H](C)[C@@H](CN(C)Cc1ccccc1F)O2 do in these assays?
ARNT TACC3 PPI: 0

How did O=C1c2cccc3cccc(c23)C(=O)N1CCN1CCN(CC(O)COc2ccc3ccccc3c2)CC1 (stereo not given) do in these assays?
HSF1 inhib: 17; HSF1 activator: 17; HSP90 refold inh: 3; HIF activator: -1; ARNT TACC3 PPI: 10

How did O=C(CCN1CCOCC1)N/N=C/c1cc(Br)cc(Br)c1O do in these assays?
HSF1 inhib: -6; HSF1 activator: -18; HSP90 refold inh: -1; HIF activator: 5; ARNT TACC3 PPI: 70*

How did O=C(C[C@H]1CC[C@@H](NC(=O)NC2CCCC2)[C@@H](CO)O1)NCc1ccc(F)cc1 do in these assays?
ARNT TACC3 PPI: -18

How did CO[C@H]1CC[C@@H]2CCOc3ccc(C#N)cc3C(=O)N(C)C[C@H](C)C(=O)N(C)C[C@H]1O2 do in these assays?
ARNT TACC3 PPI: -6

How did Cn1cc(C(=O)N2CCc3ccccc32)cn1 do in these assays?
HSF1 inhib: 14; HSF1 activator: 10; HSP90 refold inh: -5; HIF activator: 2; ARNT TACC3 PPI: -6

What do the screens show for `Clc1ccc(CSc2ccc(-c3ccco3)nn2)cc1`?
HSF1 inhib: 42; HSF1 activator: inconclusive; HSP90 refold inh: -3; HIF activator: 4; ARNT TACC3 PPI: -7

Results for CC1c2ccsc2CCN1C(=O)NC(=O)c1ccc(Cl)cc1 (stereo not given) ?
HSF1 inhib: 21; HSF1 activator: 71*; HSP90 refold inh: -2; HIF activator: 0; ARNT TACC3 PPI: 4

How did Nc1nc(N)c(Br)c(Nc2ccc(Cl)c(Cl)c2)n1 do in these assays?
ARNT TACC3 PPI: -7

Results for O=S(=O)(c1ccc(NC(=S)N/N=C/c2ccc(O)c(O)c2)cc1)N1CCOCC1 ?
HSF1 inhib: -1; HSF1 activator: -3; HSP90 refold inh: -1; HIF activator: 0; ARNT TACC3 PPI: 6

Results for CCCC(=O)c1cc2ccccc2oc1=O ?
HSF1 inhib: -1; HSF1 activator: 1; HSP90 refold inh: 0; HIF activator: 0; ARNT TACC3 PPI: 1

How did Cc1nn(-c2ccccc2)c(Cl)c1CN(C(=O)CCl)c1ccc(Cl)cc1 do in these assays?
HSF1 inhib: -86*; HSF1 activator: -85; HSP90 refold inh: 0; HIF activator: -3; ARNT TACC3 PPI: -7

How did CN(C)c1ccc(NS(=O)(=O)c2cc(Cl)ccc2Cl)cc1 do in these assays?
HSF1 inhib: -56*; HSF1 activator: -61; HSP90 refold inh: -1; HIF activator: 2; ARNT TACC3 PPI: 8

How did COc1ccc(-c2ccc3c(c2)[C@H]2[C@H](CCN2S(=O)(=O)c2ccc(OC)cc2)[C@H](CO)N3)cc1 do in these assays?
ARNT TACC3 PPI: 0

Results for O=C(NCCc1cccs1)C(c1ccccc1)c1ccccc1 ?
HSF1 inhib: 3; HSF1 activator: 46; HSP90 refold inh: 14; HIF activator: -1; ARNT TACC3 PPI: -5

How did C[C@@H]1CN([C@@H](C)CO)C(=O)c2cccc(NC(=O)Nc3ccc4c(c3)OCO4)c2O[C@@H]1CN(C)S(=O)(=O)c1ccc(Cl)cc1 do in these assays?
ARNT TACC3 PPI: -4

Results for Clc1ccc(-n2c(SC/C=C/c3ccccc3)nnc2-c2cccnc2)cc1 ?
HSF1 inhib: 38; HSF1 activator: 69*; HSP90 refold inh: 6; HIF activator: 0; ARNT TACC3 PPI: 12

What do the screens show for `Cc1ccc(CN(C)C(=O)c2cc(COc3ccc(F)cc3Cl)on2)o1`?
HSF1 inhib: 10; HSF1 activator: 54*; HSP90 refold inh: -1; HIF activator: 1; ARNT TACC3 PPI: -7

How did COc1ccc(OCCCN2CCCCCC2)cc1 do in these assays?
HSF1 inhib: -4; HSF1 activator: 1; HSP90 refold inh: -2; HIF activator: 1; ARNT TACC3 PPI: 47*

Results for O=C(NN=Cc1ccc(O)cc1O)c1ccccc1NS(=O)(=O)c1cccs1 ?
ARNT TACC3 PPI: 47*

How did O=C(Nc1nc2ccccc2s1)Nc1ccc(F)cc1F do in these assays?
HSF1 inhib: 36; HSF1 activator: 50*; HSP90 refold inh: 0; HIF activator: 5; ARNT TACC3 PPI: -10

How did CC(C)(c1ccccc1)c1ccc(OCCCN2CCNCC2)cc1 do in these assays?
HSF1 inhib: 21; HSF1 activator: 56*; HSP90 refold inh: -2; HIF activator: 0; ARNT TACC3 PPI: 8

How did Cc1nc2ccccc2n1-c1ccccc1 do in these assays?
HSF1 inhib: -4; HSF1 activator: 1; HSP90 refold inh: -3; HIF activator: 1; ARNT TACC3 PPI: -4

What do the screens show for `CCCCC(=O)NC(c1ccc(N(CC)CC)cc1)c1ccc2cccnc2c1O` (stereo not given)?
HSF1 inhib: -47; HSF1 activator: -50; HSP90 refold inh: 8; HIF activator: 97*; ARNT TACC3 PPI: 37

How did CC(C)NC(=O)N(C)C[C@@H]1Oc2ccc(NC(=O)Nc3ccc(C(F)(F)F)cc3)cc2CC(=O)N([C@@H](C)CO)C[C@H]1C do in these assays?
ARNT TACC3 PPI: 46*

How did N#C[C@H]1[C@H](c2ccccc2)[C@H](CO)N1S(=O)(=O)c1ccc(-c2ccccc2)cc1 do in these assays?
ARNT TACC3 PPI: -1

Results for COc1ccc(N2C(=O)C3CCCN3C2c2ccc(Cl)cc2)cc1 (stereo not given) ?
HSF1 inhib: -2; HSF1 activator: -12; HSP90 refold inh: 2; HIF activator: 0; ARNT TACC3 PPI: -13

How did CN(C)CC(=O)N1CCCCN2[C@@H](CO)[C@H](c3ccc(/C=C/c4ccccc4)cc3)[C@@H]2C1 do in these assays?
ARNT TACC3 PPI: 25

What do the screens show for `COc1ccc2nc(SCC(C)=O)c(C#N)cc2c1`?
HSF1 inhib: 37; HSF1 activator: 84*; HSP90 refold inh: -6; HIF activator: 1

What do the screens show for `CCCOc1ccc(Cc2nn3c(=O)/c(=C/c4ccco4)sc3nc2=O)cc1`?
HSF1 inhib: -3; HSF1 activator: 2; HSP90 refold inh: -2; HIF activator: 0; ARNT TACC3 PPI: 32*

Results for O=C(CCC1CCCNC1)c1ccccc1 (stereo not given) ?
HSF1 inhib: -70*; HSF1 activator: -75; HSP90 refold inh: -3; HIF activator: 0
